Data: PubChem BioAssay (NCI)
About 83,000 compounds went through this panel and 20% of them were active in at least one assay; those are over-represented in the sample as a whole.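 Step 1: grow cells in 96-well plates. Step 2: add test compound at a single concentration. Step 3: incubate 48 h. Step 4: record percent growth.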 A number with no mark means an inactive call. Active and inactive are the calls of the source. The calls were made as follows: active = growth percent below 10; inactive = the rest.

Tests used:
Experiment in all cases: NCI-60 one-dose screen, 48 h (100 = growth as untreated, 0 = no growth, -100 = all killed)
Conditions in all cases: 10 µM unless noted
SK-MEL-2 melanoma = test system: SK-MEL-2 melanoma
EKVX NSCLC = test system: EKVX NSCLC
SN12C renal = test system: SN12C renal
UO-31 renal = test system: UO-31 renal
TK-10 renal = test system: TK-10 renal
ACHN renal = test system: ACHN renal
CAKI-1 renal = test system: CAKI-1 renal
A498 renal = test system: A498 renal
CCRF-CEM leukemia = test system: CCRF-CEM leukemia
MOLT-4 leukemia = test system: MOLT-4 leukemia
SR leukemia = test system: SR leukemia
RPMI-8226 leukemia = test system: RPMI-8226 leukemia
OVCAR-8 ovarian = test system: OVCAR-8 ovarian
OVCAR-5 ovarian = test system: OVCAR-5 ovarian
OVCAR-4 ovarian = test system: OVCAR-4 ovarian
SK-OV-3 ovarian = test system: SK-OV-3 ovarian
IGROV1 ovarian = test system: IGROV1 ovarian
OVCAR-3 ovarian = test system: OVCAR-3 ovarian
HS 578T breast = test system: HS 578T breast
NCI/ADR-RES ovarian = test system: NCI/ADR-RES ovarian

| SMILES | growth (SK-MEL-2 melanoma) | growth (EKVX NSCLC) | growth (SN12C renal) | growth (UO-31 renal) | growth (TK-10 renal) | growth (ACHN renal) | growth (CAKI-1 renal) | growth (A498 renal) | growth (CCRF-CEM leukemia) | growth (MOLT-4 leukemia) | growth (SR leukemia) | growth (RPMI-8226 leukemia) | growth (OVCAR-8 ovarian) | growth (OVCAR-5 ovarian) | growth (OVCAR-4 ovarian) | growth (SK-OV-3 ovarian) | growth (IGROV1 ovarian) | growth (OVCAR-3 ovarian) | growth (HS 578T breast) | growth (NCI/ADR-RES ovarian) |
| --- | --- | --- | --- | --- | --- | --- | --- | --- | --- | --- | --- | --- | --- | --- | --- | --- | --- | --- | --- | --- |
| C/C=C(/C)n1cnc2c(Nc3ccccn3)nc(Cl)nc21 | 97.1% | 96.9% | 94.1% | 80.8% | 114% | 99.9% | 94.2% | 111% | 104% | 100% | 105% | 98.2% | 100% | 98.4% | 105% | 111% | 103% | 111% |  |  |
| N#Cc1c(-c2ccccc2)nc(SCC(O)CN2CCOCC2)nc1N1CCOCC1 (stereo not given) | 7.33% (active) | 65.4% | 57.8% | 41.7% | 40.8% | 54.4% | 37.4% | -3.34% (active) | 88% | 83.2% | 85.1% | 105% | 33.4% | 61.2% | 68.6% | 41.1% | -29.5% (active) | 35.4% | 6.19% (active) |  |
| Cc1ccc(S(=O)(=O)OCCCOS(=O)(=O)c2ccc(C)cc2)cc1 | 101% | 99.7% | 98.1% | 71.3% | 109% | 96% | 68.3% | 106% | 79.1% | 62.5% | 82.4% | 76.2% | 90% | 125% | 100% | 115% | 76.1% | 107% | 99.8% | 116% |
| COc1cc(/C=C/C(=O)c2ccc(-n3cc(CN4CCN(c5cc6c(cc5F)c(=O)c(C(=O)O)cn6C5CC5)CC4)nn3)cc2)ccc1O | 93% | 85% | 37.6% | 52.6% | 84.9% | 77.7% | 52.5% | 70.8% | 29.9% | 68.2% | 14.1% | -14.6% (active) | 42.7% | 84.7% | 62.9% | 72.3% | 51.8% | 57.3% | 73.7% | 94.2% |
| CC1=C2[C@@H](CC1)[C@]1(C)O[C@@](c3ccccc3)(C[C@H]1OC(=O)CO)[C@H]2OC(=O)/C=C/c1ccccc1 | 91.9% | 83.4% | 41.4% | -8.71% (active) | 111% | 2.46% (active) | 72.2% | -78.1% (active) | 77.5% | 70.8% | 68.8% | 77.7% | 10.3% | 108% | 5.56% (active) | 119% | 108% | 97.6% | -10.2% (active) | 2.86% (active) |
| C=CC(=O)Nc1ccc(Oc2nccc(Nc3nnc(-c4ccc(C)cc4)s3)n2)cc1 | 79.4% | 103% | 84% | 55.7% | 135% | 68.5% | 41.1% | 83.3% | 50.5% | 68.6% | 36.2% | 61.8% | 81.4% | 105% | 99% | 78% | 62.5% | 43% | 67.4% |  |
| Oc1c(CN2CCOCC2)cc(COCc2ccccc2)c2cccnc12 | 36.9% | 92.5% | 39.9% | 6.45% (active) | 31.1% | 12.6% | 13.5% | 49.7% | 11.7% | 15.3% | 13.4% | 29.1% | 14.5% | 37.8% | 24.5% | 9.56% (active) | 16.2% | 19.7% | 68.4% |  |
| FC(F)(F)c1ccc(Cn2cc(CSc3nc4ccccc4s3)nn2)cc1 | 95.6% | 99.5% | 99.9% | 78.7% | 97.6% | 101% | 84.3% | 86% | 91% | 98.1% | 96.3% | 96.7% | 91% | 98.6% | 94.8% | 104% | 97.7% | 105% | 88.6% | 95.7% |
| CCOC(=O)c1cnc2c(N=Nc3ccc(OC)cc3)c(N)nn2c1N | 102% | 103% | 95.2% | 94.2% | 104% | 109% | 96.6% | 92.5% | 103% | 88% | 112% | 104% | 102% | 110% | 111% | 108% | 93.7% | 113% | 104% | 98.9% |
| COc1ccc(Cn2cc3c(c2-c2ccccc2)CCc2cnoc2-3)cc1 | 64.6% | 44.1% | 37.3% | 36.5% | 91.9% | 46.6% | 34% | 33.3% | 8.41% (active) | 25.5% | 29.9% | -25.3% (active) | 19.9% | 26% | 54.7% | 21.9% | 21.7% | -11.5% (active) | 9.15% (active) | 4.47% (active) |
| C=C1C(=O)O[C@H]2[C@H]1CC/C(COC(=O)CSCSCC(=O)OC/C1=C/CC[C@@]3(C)O[C@H]3[C@H]3OC(=O)C(=C)[C@@H]3CC1)=C\CC[C@@]1(C)O[C@@H]21 | 59% | 15.9% | 5.07% (active) | -0.857% (active) | 15.3% | 7.98% (active) | 15.9% | 83.6% | -35% (active) | -15.3% (active) | -16.4% (active) | -31.2% (active) | 5.96% (active) | 30.1% | 50.5% | 104% | 0.96% (active) | -21.4% (active) | 23.1% | 62.4% |
| c1nc2ccc(-c3cc4ccc5[nH]ncc5c4c4c3CCCC4)cc2[nH]1 | 43% | 93% | 76.4% | 92.9% | 61.7% | 52.2% | 54% | 49.9% | 31% | 33.8% | 8.69% (active) | 58.1% | 78.5% | 69.3% | 88% | 50.2% | 36% | 89.5% | 65.2% | 110% |
| O=C(Oc1ccc(CCl)cc1)c1ccccc1 | -71.4% (active) | -100% (active) | -84.8% (active) | -92.6% (active) | -96.3% (active) | -92.1% (active) | -96.3% (active) | -87.4% (active) | -48.6% (active) | -49.7% (active) | -43.7% (active) | -50.2% (active) | -84.5% (active) | -85.2% (active) | -83.1% (active) | -100% (active) | -81.4% (active) | -97.3% (active) | -13.4% (active) | -63.7% (active) |
| COc1ccc2c(c1)/C(=N/c1n[nH]c(=S)s1)C(=O)N2 | 105% | 98.6% | 97.8% | 74.3% | 115% | 83.6% | 78.4% | 89.9% | 44.5% | 76.2% | 69.9% | 54.1% | 92.8% | 102% | 97.7% | 148% | 75.3% | 96.2% | 91.7% | 94% |
| O=c1cc(-c2ccccc2)[nH]c2ncc(-c3ccc(F)cc3)n12 | 74.2% | 87.8% | 88.5% | 69.2% | 105% | 88.3% | 48.1% | 59% | 56.3% | 39.9% | 16.1% | 74.5% | 89.4% | 94.5% | 93.9% | 82.1% | 67% | 54% | 68% | 45.3% |
